# Assay results published in PubChem BioAssay (NCATS).
# “And” between values parts separate entries of the source, which are not always exact repeats. Equal entries are not always repeated. A number with no mark means an inactive call. Records with an inconclusive call do not appear. Entries that show only a call come without a potency. The source made the active and inactive calls. Unless noted, calls follow the shape of the dose curve; as a rule, active = well fitted curve in the direction sought with a large enough effect; inconclusive = small, poorly fitted or top-dose-only effect, or another doubt; inactive = no such curve, though single readings can be large; an effect the other way counts as inactive or inconclusive.
# How the values were obtained:
# [1] = target: ATP-dependent 6-phosphofructokinase (Trypanosoma brucei brucei) (UniProt O15648); experiment: qHTS Assay to Find Inhibitors of T. brucei phosphofructokinase: hit validation (AID 492961)
# Sequence of ATP-dependent 6-phosphofructokinase (Trypanosoma brucei brucei) (O15648 whole entry, looked up): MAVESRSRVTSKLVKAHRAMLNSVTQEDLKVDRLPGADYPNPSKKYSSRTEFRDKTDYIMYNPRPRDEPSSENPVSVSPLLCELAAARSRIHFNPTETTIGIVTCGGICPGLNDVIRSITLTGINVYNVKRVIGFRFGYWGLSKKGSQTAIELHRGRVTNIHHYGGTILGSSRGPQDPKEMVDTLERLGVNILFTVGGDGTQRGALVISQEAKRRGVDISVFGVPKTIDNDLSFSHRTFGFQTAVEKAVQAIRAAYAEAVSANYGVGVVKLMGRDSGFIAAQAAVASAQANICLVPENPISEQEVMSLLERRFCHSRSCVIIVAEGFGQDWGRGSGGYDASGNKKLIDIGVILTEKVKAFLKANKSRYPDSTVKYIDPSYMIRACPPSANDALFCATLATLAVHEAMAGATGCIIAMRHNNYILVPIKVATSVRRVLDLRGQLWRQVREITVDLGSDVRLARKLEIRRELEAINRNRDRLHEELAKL
# Summary of the method: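 Luminescence from ADP-Glo reports ADP generated as T. brucei PFK (1.25 nM) phosphorylates 0.5 mM fructose-6-phosphate using 0.1 mM ATP. Reactions ran 45 min at room temperature, pH 8.0.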
# [2] = S16 Schwann cell PMP22 intronic element firefly luciferase assay (AID 624032); also: nearly all actives have a fitted effect of over 30% in size; also: potency is read from the fitted curve at half-maximal effect
# Summary of the method: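 Rat S16 Schwann cells stably carrying firefly luciferase driven by a PMP22 intronic element, in 10% FBS, treated 24 h at 37 C. ONE-Glo luminescence normalized to PTC124 control and DMSO (0%); curves classed by r2, magnitude and activity.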
# ATS189 = experiment: qHTS profiling for inhibitors of Plasmodium falciparum proliferation (AID 504749); also: nearly all actives have a fitted effect of over 60% in size; also: potency is read from the fitted curve at half-maximal effect; conditions: P. falciparum in erythrocytes, SYBR Green DNA, 72 h; series mostly up to 28.7 µM
# Summary of the method: (§1)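 Each compound contacts P. falciparum-infected red blood cells for 72 h at 37 C; lysis buffer (Tris, EDTA, saponin, Triton X, SYBR Green I) is added and fluorescence measured next morning; values normalized to controls.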
# CP191 = experiment: as above; conditions: P. falciparum in erythrocytes, SYBR Green DNA, 72 h; series mostly up to 28.7 µM
# Summary of the method: as §1
# CP252 = experiment: as above; conditions: P. falciparum in erythrocytes, SYBR Green DNA, 72 h; series mostly up to 28.7 µM
# Summary of the method: as §1
# CP291 = experiment: as above; conditions: P. falciparum in erythrocytes, SYBR Green DNA, 72 h; series mostly up to 28.7 µM
# Summary of the method: as §1
# Dd2 = experiment: as above; conditions: P. falciparum in erythrocytes, SYBR Green DNA, 72 h; series mostly up to 28.7 µM
# Summary of the method: as §1
# 3D7 = experiment: as above; conditions: P. falciparum in erythrocytes, SYBR Green DNA, 72 h; series mostly up to 28.7 µM
# Summary of the method: as §1
# CP185 = experiment: as above; conditions: P. falciparum in erythrocytes, SYBR Green DNA, 72 h; series mostly up to 28.7 µM
# Summary of the method: as §1
# CP211 = experiment: as above; conditions: P. falciparum in erythrocytes, SYBR Green DNA, 72 h; series mostly up to 28.7 µM
# Summary of the method: as §1
# CP250 = experiment: as above; conditions: P. falciparum in erythrocytes, SYBR Green DNA, 72 h; series mostly up to 28.7 µM
# Summary of the method: as §1
# CP286 = experiment: as above; conditions: P. falciparum in erythrocytes, SYBR Green DNA, 72 h; series mostly up to 28.7 µM
# Summary of the method: as §1
# CP305 = experiment: as above; conditions: P. falciparum in erythrocytes, SYBR Green DNA, 72 h; series mostly up to 28.7 µM
# Summary of the method: as §1
# CP315 = experiment: as above; conditions: P. falciparum in erythrocytes, SYBR Green DNA, 72 h; series mostly up to 28.7 µM
# Summary of the method: as §1
# CP329 = experiment: as above; conditions: P. falciparum in erythrocytes, SYBR Green DNA, 72 h; series mostly up to 28.7 µM
# Summary of the method: as §1
# TAB113 = experiment: as above; conditions: P. falciparum in erythrocytes, SYBR Green DNA, 72 h; series mostly up to 28.7 µM
# Summary of the method: as §1
# [3] = Confirmation and Secondary Assay for Modulators of Hemoglobin Beta Chain Splicing at IVS2 654 locus (AID 910);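 also: HeLa cells stably carrying EGFP split by mutant beta-globin IVS2-654 intron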
# Summary of the method: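 HeLa cells stably expressing EGFP interrupted by β-globin IVS2-654 intron, seeded overnight in Opti-MEM/2% FCS, then treated 2 days at 37 °C. Restored splicing read as total peak GFP intensity per well by laser scanning cytometry (488 nm excitation, 500–520 nm emission); 500 nM antisense PNA as control.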
# [4] = Confirmation and Secondary Assay for Modulators of Hemoglobin Beta Chain Splicing at IVS2 705 locus (AID 930);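 also: HeLa cells stably expressing the EGFP-705 splicing reporter; GFP fluorescence per well restored by corrected splicing of the IVS2-705 intron in EGFP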
# Summary of the method: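 HeLa IVS2-705 EGFP reporter cells, 500/well, compound 2 d at 37C; correct splicing yields fluorescent EGFP. Control: 500 nM antisense PNA. Read-out: total peak GFP intensity.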
# [5] = target: Thyroid hormone receptor beta (Homo sapiens) (UniProt P10828); experiment: qHTS assay for small molecule agonists of thyroid hormone receptor beta signaling (AID 588545; calls by dose curve)
# Sequence of Thyroid hormone receptor beta (Homo sapiens) (P10828 whole entry, looked up): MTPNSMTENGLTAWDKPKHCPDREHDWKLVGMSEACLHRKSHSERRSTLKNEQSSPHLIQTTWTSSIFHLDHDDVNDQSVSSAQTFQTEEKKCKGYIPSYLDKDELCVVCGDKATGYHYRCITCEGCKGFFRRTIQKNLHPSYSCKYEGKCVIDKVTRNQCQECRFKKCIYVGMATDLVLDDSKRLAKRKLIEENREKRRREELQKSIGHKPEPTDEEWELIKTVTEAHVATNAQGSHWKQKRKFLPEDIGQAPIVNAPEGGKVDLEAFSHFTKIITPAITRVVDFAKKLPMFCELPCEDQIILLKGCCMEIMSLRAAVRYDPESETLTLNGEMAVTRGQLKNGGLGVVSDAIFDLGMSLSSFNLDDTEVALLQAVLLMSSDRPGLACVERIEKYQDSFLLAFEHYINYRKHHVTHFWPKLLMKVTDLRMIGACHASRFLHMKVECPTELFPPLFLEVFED
# Summary of the method: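 Compounds were tested as agonists in TR-UAS-bla-GripTite HEK 293 cells. After 18 hrs at 37 C, CCF4 substrate was added and fluorescence read after 2 hrs at room temperature.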
# [6] = target: Peroxisome proliferator-activated receptor alpha (Homo sapiens) (UniProt Q07869); experiment: qHTS assay for small molecule agonists of the peroxisome proliferator-activated receptor alpha (PPARalpha) signaling pathway (AID 651778); conditions: PathHunter PPARalpha complementation, chemiluminescence, 6 h; max response: hits give high values
# Sequence of Peroxisome proliferator-activated receptor alpha (Homo sapiens) (Q07869 whole entry, looked up, the tested form may be a part): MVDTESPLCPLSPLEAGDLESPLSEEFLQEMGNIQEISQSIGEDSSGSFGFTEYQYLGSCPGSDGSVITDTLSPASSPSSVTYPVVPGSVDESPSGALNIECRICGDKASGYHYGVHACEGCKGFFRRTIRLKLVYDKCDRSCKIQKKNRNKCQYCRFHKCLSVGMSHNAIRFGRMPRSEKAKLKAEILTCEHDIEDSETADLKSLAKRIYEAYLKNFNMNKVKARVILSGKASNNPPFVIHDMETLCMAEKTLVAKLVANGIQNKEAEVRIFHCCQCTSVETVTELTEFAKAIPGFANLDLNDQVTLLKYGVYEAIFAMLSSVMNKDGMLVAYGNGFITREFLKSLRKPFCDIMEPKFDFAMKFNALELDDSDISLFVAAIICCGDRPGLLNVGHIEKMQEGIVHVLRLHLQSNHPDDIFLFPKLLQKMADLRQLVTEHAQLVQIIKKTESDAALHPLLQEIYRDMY
# Summary of the method: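 Enzyme-fragment complementation assay in which ligand-bound PPARalpha translocates and forms an active enzyme that generates chemiluminescence. Cells were plated overnight, exposed to compound for 6 hr at 37 C, and then given detection reagent for 60 min at room temperature.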
smiles,measurement,setting,value
C#CC1(O)C=CC2C3CCC4=CC(=O)CCC4C3CCC21CC (centres undefined),outcome,[1],inactive
same,Potency,[2],6.42 µM (active)
same,Potency,ATS189,inactive
same,Potency,CP191,5.01 µM (active)
same,Potency,CP252,inactive
same,Potency,CP291,15.1 µM (active)
same,Potency,Dd2,inactive
CCCC(C)C1(CC)C(=O)NC(=S)NC1=O (centres undefined),outcome,[1],inactive
same,Potency,[2],inactive
same,Potency,3D7,inactive
same,Potency,ATS189,inactive
same,Potency,CP185,inactive
same,Potency,CP191,inactive
same,Potency,CP211,inactive
same,Potency,CP250,inactive
same,Potency,CP252,inactive
same,Potency,CP286,inactive
same,Potency,CP291,inactive
same,Potency,CP305,inactive
same,Potency,CP315,inactive
same,Potency,CP329,inactive
same,Potency,Dd2,inactive
same,Potency,TAB113,inactive
CC(=O)Oc1c2c(c(CC=C(C)C)c3c1C(=O)C1=CC4CC5C(C)(C)OC(C/C=C(\C)C(=O)O)(C4=O)[C@]15O3)OC(C)(CCC=C(C)C)C=C2 (some centres undefined),Potency,[3],inactive
same,outcome,[4],inactive
CCCCN(CC)c1c([N+](=O)[O-])cc(C(F)(F)F)cc1[N+](=O)[O-],Potency,[3],inactive
same,outcome,[4],inactive
same,Potency,[5],inactive
same,max response,[6],-2.71%
CC1CC(Cl)CCC1C(=O)OC(C)(C)C (centres undefined),Potency,[3],inactive
same,outcome,[4],inactive
COc1ccc(CC2NC[C@H](O)[C@H]2OC(C)=O)cc1 (some centres undefined),Potency,[3],inactive
same,outcome,[4],inactive
CN(C)C1C(=O)C(C(N)=O)=C(O)[C@@]2(O)C(=O)C3=C(O)c4c(O)cccc4[C@@](C)(O)C3CC12 (some centres undefined),Potency,[3],inactive
same,outcome,[4],inactive
CC(C)N(C(=O)CCl)c1ccccc1,Potency,[3],inactive
same,outcome,[4],inactive
same,Potency,[5],inactive
same,max response,[6],-1.12%
C[C@H]1O[C@H](O[C@H]2[C@H](O)[C@@H](O)[C@@H](O)[C@H](O)[C@@H]2O)[C@@H](N)C[C@@H]1NC(=N)C(=O)O,Potency,[3],inactive
same,outcome,[4],inactive
C[C@@]12C=CC(=O)C=C1CCC1C2CC[C@]2(C)C(=O)CCC12 (some centres undefined),Potency,[3],inactive
same,outcome,[4],inactive
NCC(N)C(=O)c1ccccc1 (centres undefined),Potency,[3],inactive
same,outcome,[4],inactive
N#Cc1c(Cl)c(Cl)c(Cl)c(C#N)c1Cl,Potency,[3],inactive
same,outcome,[4],inactive
same,Potency,[5],inactive
same,max response,[6],-3.28%
OCC1OC(n2cnc3cc(Cl)c(Cl)cc32)C(O)C1O (centres undefined),Potency,[3],inactive
same,outcome,[4],inactive
CC1=CC(=O)c2c(O)cccc2C1=O,Potency,[3],inactive
same,outcome,[4],inactive
CNC1=CN(O)C(c2ccccc2)=c2cc(Cl)ccc2=N1,Potency,[2],inactive
CN(CCC(N)CC(=O)NC1C=CC(n2ccc(N)nc2=O)OC1C(=O)O)C(=N)N (centres undefined),Potency,[3],inactive
same,outcome,[4],inactive
O=C1CC[C@]2(O)C3Cc4ccc(O)c5c4C2(CCN3CC2CC2)C1O5 (some centres undefined),Potency,[3],inactive
same,outcome,[4],inactive
O=C(NC(=O)c1c(F)cccc1F)Nc1ccc(Cl)cc1,Potency,[3],inactive
same,outcome,[4],inactive
same,Potency,[5],inactive
same,max response,[6],-1.48%
COc1ccc(C2Oc3c(I)c(OC)cc(OC)c3CC2O)cc1OC (centres undefined),Potency,[3],inactive
same,outcome,[4],inactive
CC(=O)OCC1=C(C(=O)O)N2C(=O)C(NC(=O)CCCC(N)C(=O)O)C2SC1 (centres undefined),Potency,[3],inactive
same,outcome,[4],inactive
COC(=O)/C(C)=C\CC12OC(C)(C)C3CC(C=C4C(=O)c5c(OC)c6c(c(CC=C(C)C)c5OC431)OC(C)(CCC=C(C)C)C=C6)C2=O (centres undefined),Potency,[3],inactive
same,outcome,[4],inactive
CSc1nc(NC(C)C)nc(NC(C)C)n1,Potency,[3],inactive
same,outcome,[4],inactive
same,Potency,[5],inactive
same,max response,[6],8.44%
O=C1C=C2C(=CCOC2O)O1 (centres undefined),Potency,[3],inactive
same,outcome,[4],inactive
same,max response,[6],0.776%
CCOc1nc(NC)nc(NC(=O)NS(=O)(=O)c2ccccc2C(=O)OC)n1,Potency,[5],inactive
same,max response,[6],-5.58%
CCOP(=O)(SC(C)CC)SC(C)CC (centres undefined),Potency,[5],inactive
same,max response,[6],-1.1%
C/C(=N\C(N)=O)N(C)Cc1ccc(Cl)nc1,Potency,[5],inactive
same,max response,[6],-1.45%
O=S1OC[C@@H]2[C@H](CO1)[C@@]1(Cl)C(Cl)=C(Cl)[C@]2(Cl)C1(Cl)Cl (some centres undefined),Potency,[5],inactive
same,max response,[6],-0.211% and 0.181%
FC(F)(F)c1ccc(OCCCOc2c(Cl)cc(OCC=C(Cl)Cl)cc2Cl)nc1,Potency,[5],inactive
same,max response,[6],-0.598%
CCOP(=S)(OCC)SCC(=O)NC(C)C,Potency,[5],inactive
same,max response,[6],-4.11%
CCOC1Oc2ccc(OS(C)(=O)=O)cc2C1(C)C (centres undefined),Potency,[5],inactive
same,max response,[6],-0.11%
CCOP(=O)(OCC)SCSCC,Potency,[5],inactive
same,max response,[6],-4.89%
COCc1cnc(C2=NC(C)(C(C)C)C(=O)N2)c(C(=O)O)c1 (centres undefined),Potency,[5],inactive
same,max response,[6],0.0113%
Cc1cc(Cl)ccc1OCC(=O)O,Potency,[5],inactive
same,max response,[6],0.459% and -1.12%
C/C=C(\C)C(=O)O[C@H]1C[C@@H](OC(C)=O)[C@@]2(C(=O)OC)CO[C@H]3[C@@H](O)[C@@](C)([C@]45O[C@@]4(C)[C@H]4C[C@@H]5O[C@@H]5OC=C[C@@]54O)[C@H]4[C@]1(CO[C@]4(O)C(=O)OC)[C@@H]32,Potency,[5],inactive
same,max response,[6],-3.71%
COc1nc(C)nc(NC(=O)NS(=O)(=O)c2ccccc2CCC(F)(F)F)n1,Potency,[5],inactive
same,max response,[6],-1.05%
CCOP(=S)(OCC)Oc1ncn(-c2ccccc2)n1,Potency,[5],inactive
same,max response,[6],-2.29%
O=[As](O)(O)O,Potency,[5],inactive
same,max response,[6],0.0106%
CN1Cc2c(ccc3c2OCO3)C2C(O)Cc3cc4c(cc3C21)OCO4 (centres undefined),Potency,[3],inactive
same,outcome,[4],inactive
C=CC(=O)NCO,Potency,[5],inactive
same,max response,[6],-1.6% and -1.01%
CCOP(=O)(OCC)SCSC(C)(C)C,Potency,[5],inactive
same,max response,[6],0.241%
